Results from the supplement of paper PMC11624193, “Coupling cellular drug-target engagement to downstream pharmacology with CeTEAM” (Nature Communications, 2024).
Counter-ions that a name gives are not always drawn. ± gives the standard deviation of the averaged measurements.

molecular target: PARP1 L713F-nLuc biosensor (HCT116) (UniProt P09874); test: PARP1 L713F-nLuc/akaLuc ratio relative to DMSO control (biosensor stabilization) (fold change); higher = more PARP1 biosensor stabilization (target engagement / stabilizer), active = hit call of the paper; details: stock concentration (mM; final µM = stock mM x 1): 10; 24 h
Sequence (P09874 whole entry L713F, looked up): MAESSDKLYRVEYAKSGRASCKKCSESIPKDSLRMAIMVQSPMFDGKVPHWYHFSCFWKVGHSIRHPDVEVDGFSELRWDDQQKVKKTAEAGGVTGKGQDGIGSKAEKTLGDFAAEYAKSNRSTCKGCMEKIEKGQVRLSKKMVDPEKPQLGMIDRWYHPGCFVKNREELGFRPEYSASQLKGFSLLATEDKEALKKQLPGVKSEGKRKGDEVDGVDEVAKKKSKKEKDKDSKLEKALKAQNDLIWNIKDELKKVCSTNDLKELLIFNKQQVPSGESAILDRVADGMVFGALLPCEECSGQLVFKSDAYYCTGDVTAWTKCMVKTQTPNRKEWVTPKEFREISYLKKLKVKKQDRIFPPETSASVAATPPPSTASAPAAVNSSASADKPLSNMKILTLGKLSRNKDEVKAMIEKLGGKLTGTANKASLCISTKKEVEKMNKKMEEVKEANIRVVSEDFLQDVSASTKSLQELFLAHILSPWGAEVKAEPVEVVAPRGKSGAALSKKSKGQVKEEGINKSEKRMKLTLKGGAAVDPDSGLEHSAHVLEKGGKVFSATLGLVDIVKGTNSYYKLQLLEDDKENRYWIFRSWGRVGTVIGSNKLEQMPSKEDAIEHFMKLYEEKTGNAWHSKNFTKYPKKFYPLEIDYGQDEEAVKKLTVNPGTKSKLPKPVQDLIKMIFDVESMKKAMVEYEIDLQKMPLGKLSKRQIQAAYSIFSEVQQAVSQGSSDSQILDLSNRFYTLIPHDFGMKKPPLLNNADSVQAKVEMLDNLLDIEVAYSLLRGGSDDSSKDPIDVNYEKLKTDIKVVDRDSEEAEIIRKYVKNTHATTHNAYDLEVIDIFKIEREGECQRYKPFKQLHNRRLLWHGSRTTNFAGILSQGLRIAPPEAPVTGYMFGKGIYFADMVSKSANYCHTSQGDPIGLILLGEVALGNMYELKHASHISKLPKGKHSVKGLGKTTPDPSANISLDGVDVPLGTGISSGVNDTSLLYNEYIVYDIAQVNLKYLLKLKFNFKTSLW

Compound	PARP1 L713F-nLuc/akaLuc ratio
CCCCCOC(=O)Nc1nc(=O)n([C@@H]2O[C@H](C)[C@@H](O)[C@H]2O)cc1F [Capecitabine]	0.759 (inactive)
Cn1cc(C(=O)Nc2ccc([C@@H]3C[C@H]3NCC3CC3)cc2)cn1	0.949 (inactive)
CC(C)c1c(-c2ccccc2)nc2c(C#N)c[nH]n2c1=O	0.786 (inactive)
CN(C)CCCCCCNC(=O)c1cccc(-c2cc(O)c3ncccc3c2)c1	0.363 (inactive)
CN(C)c1nc2c(Br)c(Br)c(Br)c(Br)c2n1CC(=O)O	1.02 (inactive)
CC(C)(O)[C@H]1CC[C@H](Nc2ccc3ncc(-c4cccc(C(F)(F)F)c4)n3n2)CC1	0.732 (inactive)
COc1cc(C(=O)N2C[C@H](N)CC[C@@H]2C)cc2nc(-c3cc4cccnc4n3CC3CC3)n(C)c12 [BMS-P5 (free base)]	0.878 (inactive)
CC(=O)NCC(=O)N1[C@@H]2CC[C@H]1c1ccc(Nc3ncc(C(F)(F)F)c(NC4CCC4)n3)cc12	1.27 (inactive)
CNc1cc(Nc2cccn(-c3ccccn3)c2=O)nn2c(C(=O)N[C@@H]3C[C@@H]3F)cnc12	0.72 (inactive)
CC1(N)CCN(c2cccnc2NC(=O)c2nc(-c3ncccc3C(F)(F)F)cnc2N)CC1 [Darovasertib]	0.6 (inactive)
O=C([C@@H](Cc1cccc(C(F)(F)F)c1)NS(=O)(=O)c1cc(F)c2c(c1)CCNC2)N1CCCC1 [PFI-2 (hydrochloride)]	0.92 (inactive)
O=c1ccc2ccc(O)c(O)c2o1 [Daphnetin]	1.38 (inactive)
COc1cc2c(NC3CCN(C(C)C)CC3)nc(N3CCC(F)(F)CC3)nc2cc1OCCCN1CCCC1	1.03 (inactive)
C=CC(=O)Nc1cccc(Nc2nc(Nc3ccc(N4CCN(C(C)=O)CC4)cc3OC)ncc2C(F)(F)F)c1 [Rociletinib (CO-1686, AVL-301)]	0.886 (inactive)
O=C(O)Cn1nnc(-c2ccc(CN(CCCCOc3ccc(CN4CCCC4)cc3)CCc3ccccc3)cc2)n1 [TH1834 (dihydrochloride)]	1.29 (inactive)
COc1cc2nc(N3CCCC3)nc(NCCCCCN3CCCC3)c2cc1OC	0.881 (inactive)
COc1ccc(-n2c(SCCCN3C(=O)c4cccc5cccc(c45)C3=O)nnc2-c2ccncc2)cc1	0.933 (inactive)
O=C(Nc1ccccc1-c1cn2c(CN3CCNCC3)csc2n1)c1cnc2ccccc2n1 [SRT 1720 (Hydrochloride)]	1.16 (inactive)
Cc1nn(C)cc1-c1nc2c(N3CCN(Cc4ccc(Cl)cc4)CC3)c(Cl)cnc2[nH]1	0.979 (inactive)
O=C(Nc1ccccc1-c1cn2c(CN3CCNCC3)csc2n1)c1cnc2ccccc2n1	1 (inactive)

Compound	PARP1 L713F-nLuc/akaLuc ratio
COc1cc(C)c(/C=C/C(C)=C/C=C/C(C)=C/C(=O)O)c(C)c1C [Acitretin]	0.747 (inactive)
CC(C)(C)C[C@@H]1N[C@@H](C(=O)N[C@H]2CC[C@H](O)CC2)[C@H](c2cccc(Cl)c2F)[C@]12C(=O)Nc1cc(Cl)ccc12	0.287 (active)
CCOC(=O)CCNc1cc(N2CCc3ccccc3CC2)nc(-c2ccccn2)n1	0.586 (inactive)
Cc1cc([C@@H](C)Nc2ccccc2C(=O)O)c2nc(N3CCOCC3)cc(=O)n2c1	0.617 (inactive)
COc1cc(N2CCC(N3CCN(C)CC3)CC2)ccc1Nc1ncnc(Nc2ccccc2S(=O)(=O)C(C)C)n1	0.97 (inactive)
O=C1CCc2ccccc2O1 [Dihydrocoumarin]	0.769 (inactive)
CC1(C)CCC(CN2CCN(c3ccc(C(=O)NS(=O)(=O)c4ccc(NCC5CCOCC5)c([N+](=O)[O-])c4)c(Oc4cnc5[nH]ccc5c4)c3)CC2)=C(c2ccc(Cl)cc2)C1 [Venetoclax (ABT-199, GDC-0199)]	0.901 (inactive)
Cc1nc(Nc2cnn(C3CCNCC3)c2)nc2c1N(C)C(=O)c1cc3ccccc3cc1N2C	0.761 (inactive)
Nc1nc2[nH]cnc2c(=S)[nH]1 [Thioguanine]	1.03 (inactive)
CNS(=O)(=O)C[C@H]1CC[C@H](N(C)c2[nH]cnc3nccc2-3)CC1 [Oclacitinib (maleate)]	0.749 (inactive)
CCNc1nc(Nc2cc(F)c(C(=O)N3CCOCC3)cc2OC)ncc1C(F)(F)F	0.683 (inactive)
CCN(CC)C(=O)c1ccc(Nc2nc(OCC3CCCCC3)c3[nH]cnc3n2)cc1	0.71 (inactive)
O=C(Nc1ccc(Cl)cc1)c1cc2ccccc2cc1O [Naphthol AS-E]	1.09 (inactive)
Cc1cc(-c2ccccc2)cc(C(=O)NNS(=O)(=O)c2cccc(O)c2)c1F	1.16 (inactive)
Cc1cc(-c2nc(-c3ccc(OC(F)(F)F)cc3)no2)nn1Cc1ccnc(N2CCN(C3CC3)CC2)c1	0.46 ± 0.17
CCCCCC1CC1CC1CC1CCCCCCCC(=O)OC (centres undefined)	1 (inactive)
COc1cccc(OC)c1C(=O)OCc1cc(O)ccc1O[C@@H]1O[C@H](CO)[C@@H](O)[C@H](O)[C@H]1O [Curculigoside]	0.993 (inactive)
COc1cc(OC)c(/C=C/S(=O)(=O)Cc2ccc(OC)c(NCC(=O)O)c2)c(OC)c1	0.583 (inactive)
C[C@@H]1CN(CC(=O)Nc2ccc3c(c2)Cc2cccc(-c4cc(=O)cc(N5CCOCC5)o4)c2S3)C[C@H](C)O1	0.788 (inactive)
